This is a sample that favours compounds with a hit; in the whole collection about 1.6% have one here.
Glyco luc inh – increase of ERlucT glycosylation luciferase signal, primary screen, N-linked glycosylation inhibitor project, D54 ERlucT cells, luminescence, set 2; D54 ERlucT glycosylation luciferase reporter, 24 h; percent of 100 nM tunicamycin response; reporter increase, % at 12.5 µM; 360,000 tested, 0.23% active;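 active means mean luciferase reporter signal, scaled so untreated is 0 and the glycosylation-blocking control 100, at or above a set limit in every replicate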;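 further: luciferase carries N-glycosylation sites so blocking glycosylation raises the light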
Vif inh – HIV Vif self-association inhibitors, primary screen, imaging, HEK293T, single point; inhibition, % at 7.49 µM; 340,000 tested, 0.35% active; AID 602346, 2012; HEK293T cells, Vif self-association by quenched fluorescence, 24 h; in the data active means inhibition above about 50%, passing the limit was not always enough
Myeloid diff 2 – induction of myeloid progenitor differentiation, primary screen, cell-based, flow cytometry, MLPCN library; ER-HoxA9 myeloid progenitors, lysozyme-GFP differentiation; calls only at 10 µM; 360,000 tested, 1% active;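 active means normalized GFP-positive differentiation at or above the plate's own cutoff, the solvent-only control mean plus 3 SD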;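 further: cells exposed to compound for four days before flow analysis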
ABCB6 inh MLPCN – ABCB6 transporter inhibitors, primary screen, K562-ABCB6 cells, flow cytometry, MLPCN library; fluorescence ratio to DMSO, % at 10 µM; K562-ABCB6 porphyrin accumulation, 1 h; active compounds read low; 360,000 tested, 0.19% active;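 active means fluorescence ratio to DMSO below 75%, the collection mean minus 3 SD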;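 further: signal is porphyrin accumulated inside mitochondria; lower ratio means ABCB6 inhibition with less porphyrin fluorescence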
RAD54 branch – inhibitors of human RAD54 branch migration, primary screen, biochemical, fluorescence, single point. RAD54 Holliday junction branch migration, FAM/BHQ fluorescence. 360,000 tested, 0.14% active. AID 602329, 2012. inhibition, % at 10.4 µM;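 active means mean normalized replicate activity at least 40 and at least half of replicates scoring 40 or more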;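 further: inhibitors cause a drop in the FAM fluorescence signal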
Myeloid diff CP1 – inducers of myeloid progenitor differentiation, confirmation, cell-based, GFP/Mac1 flow cytometry, cherry pick 01 | shares compounds with Myeloid diff 2 | ER-HoxA9 myeloid progenitors, GFP/Mac1 double-positive flow | calls only | 2,300 tested, 2% active;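 active means share of green or green-and-red cells above 9 and 9% in run 1 or 4 and 3% in run 2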
GFP autofluor – compound fluorescence in myeloid differentiation counter-screen; shares compounds with Myeloid diff 2; ER-HoxA9 myeloid progenitors, no estrogen, GFP autofluorescence flow cytometry; vehicle wells 0%, positive control 100%; fluorescence response, % (concentration not given with the values); 2,300 tested, 7.4% active;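 active means over 5% cells positive for green fluorescent reporter, or over 2% positive for both it and APC stain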
Numbers stand for hits; i = inactive; nt = not tested or not shown; + = active, no number.

SMILES	Glyco luc inh	Vif inh	Myeloid diff 2	ABCB6 inh MLPCN	RAD54 branch	Myeloid diff CP1	GFP autofluor
Cc1ccc(Nc2nc(=O)c3cccnc3s2)c(Br)c1	i	i	+	i	i	+	i
O=C(COc1ccccc1Cl)NCCNC(=O)c1ccncc1	i	i	i	i	i	i	i
CNc1ncnc2sc(-c3ccccc3)cc12	i	i	i	i	i	nt	nt
CC(=O)Nc1ccc(-c2ccnc3c2CC(C(=O)Nc2cccc(C(F)(F)F)c2)O3)cc1 (stereo unspecified)	i	i	+	i	i	i	i
CC(=Nc1ccccc1C)C1=C(O)CSC1=O	i	i	+	i	i	i	i
CC(=O)Nc1ccc(-c2ccnc3c2CC(C(=O)Nc2cccc(N(C)C)c2)O3)cc1 (stereo unspecified)	i	i	+	i	i	i	i
CC(C)c1cn(CC[C@H]2CC[C@@H](NC(=O)Nc3cc(Cl)cc(Cl)c3)[C@@H](CO)O2)nn1	nt	nt	nt	nt	i	nt	nt
CC(C)CC1C(=O)N(Cc2cn(CC3CCCCC3)nn2)CCS(=O)(=O)N1Cc1ccc(-c2ccncc2)cc1 (stereo unspecified)	i	i	i	i	nt	i	i
O=C(O)COc1ccc(C(=O)Cc2ccc3c(c2)OCCCO3)c(O)c1	i	i	i	i	i	i	i
O=C(Nc1ccccc1)N1CCCCN2[C@H](CO)[C@@H](c3ccc(-c4ccccc4)cc3)[C@@H]2C1	nt	nt	nt	nt	i	nt	nt
C[C@H](CO)N1C[C@H](C)[C@H](CN(C)C(=O)Nc2ccc(F)cc2)Oc2ncc(-c3ccc(C#N)cc3)cc2C1=O	nt	nt	nt	nt	i	nt	nt
Cc1ccc(N=C2NC(=O)/C(=C/c3cn(C)c4ccccc34)S2)cc1C	i	i	+	i	nt	i	35
CCNC(=O)C[C@@H]1CC[C@@H]2[C@H](COC[C@@H](O)CN2C(=O)c2cc(Cl)cc(Cl)c2)O1	nt	nt	nt	nt	i	nt	nt
CN1CCN(C(=O)C[C@@H]2C[C@@H]3c4cc(NC(=O)Nc5ccc(C(F)(F)F)cc5)ccc4O[C@@H]3[C@@H](CO)O2)CC1	nt	nt	nt	nt	i	nt	nt
Cc1ccc(S(=O)(=O)c2cc3c(=O)n4ccccc4nc3n(Cc3ccco3)c2=N)cc1	i	i	i	i	i	i	i
O=C(O)c1cccnc1Nc1ccc(Cl)cc1	i	i	+	i	nt	+	i
C[C@H](CO)N1C[C@H](C)[C@@H](CN(C)C(=O)Nc2ccc(F)cc2)OCc2ccccc2-c2c(n(C)c3ccccc23)C1=O	nt	nt	nt	nt	i	nt	nt
CC(=O)N1c2ccccc2NC2=C(C(=O)CCC2)C1c1ccco1 (stereo unspecified)	i	i	i	i	i	nt	nt
COCC(=O)Nc1c(C(=O)Nc2cccc(OC)c2)oc2ccccc12	i	i	i	i	i	i	i
CCC1c2ccc(C)n2CCN1C(=O)Nc1cc(Cl)ccc1OC (stereo unspecified)	i	i	nt	i	i	i	i
c1ccc(-c2sc3ccccc3c2-c2ccc(OCCN3CCCC3)cc2)cc1	i	i	i	i	i	i	i
O=C(NCC1CCCCC1)[C@H]1[C@H](CO)[C@H]2Cn3c(ccc(C4=CCCCC4)c3=O)[C@@H]1N2	nt	nt	nt	nt	i	nt	nt
O=C(NCc1ccco1)c1cc2cc3ccc(Cl)cc3nc2o1	i	i	i	i	i	nt	nt
C[C@H]1CCCCO[C@@H](CN(C)C(=O)Nc2ccc3c(c2)OCO3)[C@@H](C)CN([C@@H](C)CO)C(=O)c2cc(NC(=O)NC3CCCCC3)ccc2O1	nt	nt	nt	nt	i	nt	nt
COc1ccc(-c2cc(C(=O)N3CCN(c4ccccc4OC)CC3)no2)cc1OC	i	i	i	i	nt	i	i
SMILES	Glyco luc inh	Vif inh	Myeloid diff 2	ABCB6 inh MLPCN	RAD54 branch	Myeloid diff CP1	GFP autofluor
COc1ccccc1Nc1nc2c(s1)CCC2	i	i	i	i	i	i	i
O=[N+]([O-])c1ccccc1-c1ccc(C(=S)N2CCN(c3ccccc3)CC2)o1	i	i	+	i	i	i	i
CCN1CCN(c2nc3ccccc3n3cnnc23)CC1	i	i	i	i	nt	nt	nt
C[C@@H]1CCCCO[C@H](CN(C)C(=O)NC2CCCCC2)[C@@H](C)CN([C@H](C)CO)C(=O)c2cc(NC(=O)c3ccncc3)ccc2O1	nt	nt	nt	nt	i	nt	nt
CCOC(=O)Cc1csc(NC(=O)c2sc3nc4ccc(CC)cc4cc3c2N)n1	i	i	i	i	i	i	i
CCOC(=O)c1ccc(NC(=O)c2nc[nH]c2C(=O)N(C)CCO)cc1	i	nt	+	i	i	i	i
O/C=c1\ccc2cccc3nc(C(F)(F)F)nc1c23	i	i	i	i	i	i	i
CCNC(=O)Nc1ccc2c(c1)C(=O)N(C)[C@H]1CC[C@@H](CC(=O)NCCOC)O[C@@H]1CO2	nt	nt	nt	nt	i	nt	nt
C=CCN1C(=O)C(O)(CC(=O)c2ccc(OC)cc2OC)c2cc(Br)ccc21 (stereo unspecified)	i	i	i	i	i	i	i
c1ccc2c(c1)CCc1c(-c3ccncc3)n[nH]c1-2	i	i	+	i	i	i	i
O=S(=O)(CCSc1ccc(C(F)(F)F)cn1)c1ccccc1	i	i	i	i	nt	nt	nt
CCOc1ccccc1Nc1ncnc2ccccc12	i	i	i	i	i	nt	nt
Brc1ccc(-c2noc(COc3ccc4c(c3)CCC4)n2)o1	i	i	i	i	i	nt	nt
O=C(C[C@H]1C=C[C@@H](NS(=O)(=O)c2ccccc2)[C@H](CO)O1)NCc1ccc(Cl)c(Cl)c1	nt	nt	nt	nt	i	nt	nt
N/C(Cc1cccc2ccccc12)=N\OC(=O)COc1ccccc1	i	i	i	i	i	i	i
O=C(c1cccnc1)N1CC[C@@H]2[C@H]1c1cc(C#Cc3cccnc3)ccc1N[C@@H]2CO	nt	nt	nt	nt	i	nt	nt
Cc1nn(Cc2ccc([N+](=O)[O-])cc2)c(=O)n1-c1ccc(Cl)cc1	i	i	+	i	i	i	i
CCN1CCN(c2cc(C)c3cc(NC(=S)N(C)Cc4ccccc4)ccc3n2)CC1	i	i	i	i	i	nt	nt
CCCNC(=O)N1C[C@H](C)[C@@H](OC)CN(C)C(=O)c2ccc(NS(C)(=O)=O)cc2OC[C@H]1C	nt	nt	nt	nt	i	nt	nt

High-throughput results deposited in PubChem by several laboratories.
